# Experimental data from PubChem BioAssay (Tox21).
# Where “and” joins values, the source holds several entries; their conditions need not be identical. Equal entries are not always repeated. Results filed as inconclusive are left out. A call without a number means that no potency is given here. Some structures have more than one record in an assay (separate samples or runs), and their calls can disagree. Calls of active or inactive are those of the source. Unless noted, calls come from the whole dose curve; as a rule, active = well fitted curve in the direction sought with a large enough effect in the repeat runs; inconclusive = weak or mixed curves; inactive = no such curve, though single readings can be large; an effect the other way counts as inactive or inconclusive.
# Tests used:
# [1] = qHTS assay to identify small molecule agonists of the estrogen receptor alpha (ER-alpha) signaling pathway in the presence of an antagonist - cell viability counter screen (AID 1259386);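 note: series mostly up to about 92 µM; cells exposed to compounds for 22 h at 37 °C before the viability read; nearly all actives have a fitted effect of over 30% in size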
# Outline: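 VM7Luc4E2, stripped-serum pre-culture 5 d; 24hr plating; +ICI-182,780 10.0nM final; cpds 15 conc, 22hr, 37C/5% CO2; CellTiter-Fluor added at 21hr, fluorescence 1hr later.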
# [2] = molecular target: Progesterone receptor (Homo sapiens) (UniProt P06401); test: qHTS assay to identify small molecule agonists of the progesterone receptor (PR) signaling pathway (AID 1346784; calls by dose curve; note: nearly all actives have a fitted effect of over 30% in size)
# Outline: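 Seed PR-UAS-bla HEK 293T cells (2% charcoal-stripped FBS), incubate 6 hr at 37C; add compounds in DMSO, 16 hr at 37C; add LiveBLAzer B/G substrate, 2 hr RT; read fluorescence intensity.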
# [3] = molecular target: Progesterone receptor (Homo sapiens) (UniProt P06401); test: qHTS assay to identify small molecule antagonists of the progesterone receptor (PR) signaling pathway (AID 1346795; active = well fitted inhibition curve with a large enough effect in the signal ratio in the repeat runs, not every such curve was filed as active; the % refers to the signal ratio; note: potency is the fitted concentration of half-maximal effect)
# Outline: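 Screening used a GripTite HEK293T line with PR-responsive UAS-beta-lactamase. Cells were challenged with compound in the presence of 1 nM R5020 final for 16 hr at 37C; B/G FRET substrate, 2 hr room temperature, fluorescence.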
# [4] = qHTS assay to identify small molecule agonists of the progesterone receptor (PR) signaling pathway - cell viability counter screen (AID 1346799; calls by dose curve; note: nearly all actives have a fitted effect of over 45% in size; note: potency is the fitted concentration of half-maximal effect)
# Outline: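 Using the same plates as the PR reporter screen, HEK293T PR-UAS-bla cells received compounds for 16 hr at 37C and were then lysed with CellTiter-Glo; luminescence was read 30 min later at room temperature.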
# [5] = qHTS assay to identify small molecule antagonists of the TGF-beta/Smad signaling pathway - cell viability counter screen (AID 1346824); note: nearly all actives have a fitted effect of over 50% in size
# Outline: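 SBE-bla HEK 293T cells were plated overnight at 37 C, then given compounds in DMSO plus TGF-beta1 (added as 0.25 ng/mL solution) for 5 hr. After the bla read, CellTiter-Glo was added to the same wells and luminescence read after 30 min at room temperature.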
# [6] = qHTS assay to identify small molecule agonists of the TGF-beta/Smad signaling pathway - cell viability counter screen (AID 1346829); note: top concentration of the series differs between compounds; nearly all actives have a fitted effect of over 45% in size
# Outline: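 HEK 293T SBE-bla line, 5 hr compound exposure at 37 C, multiplexed CellTiter-Glo viability read by luminescence.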
# [7] = qHTS assay to identify small molecule agonists of the TGF-beta/Smad signaling pathway (AID 1346859; active = well fitted activation curve with a large enough effect in the signal ratio in the repeat runs, not every such curve was filed as active; the % refers to the signal ratio; note: series mostly up to about 77 µM)
# Outline: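 Beta-lactamase reporter activity downstream of Smad binding elements was measured in stably transfected HEK 293T cells; compounds were incubated for 5 hr, substrate for 2 hr at room temperature.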
# [8] = molecular target: Thyrotropin-releasing hormone receptor (Homo sapiens) (UniProt P34981); test: qHTS assay to identify small molecule antagonists of the thyrotropin-releasing hormone receptor (TRHR) signaling pathway (AID 1346877; active = well fitted inhibition curve with a large enough effect in the repeat runs, not every such curve was filed as active; note: series mostly up to about 51 µM)
# Outline: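 Intracellular calcium fluorescence, read kinetically every second over 3 min, reports TRH-evoked signalling in HEK293 cells carrying TRHR. Test compounds were added 5 min ahead of a 1 nM TRH challenge.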
# [9] = Human pregnane X receptor (PXR) small molecule agonists, qHTS cell viability counter screen (AID 1346977); note: nearly all actives have a fitted effect of over 50% in size
# Outline: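 After a 5hr pre-incubation, PXR-Luc HepG2 cells received compounds plus positive control in DMSO and were kept 24hr at 37C. Cell viability was quantified by fluorescence from CellTiter-Fluor added for the final hour.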
# [10] = Caspase-3/7 induction in HepG2 cells by small molecules, qHTS assay (AID 1346978); note: nearly all actives have a fitted effect of over 15% in size
# Outline: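 Wild-type HepG2 cells (2,000/well) were settled 5 h at 37 C, 5% CO2, then exposed to compounds in DMSO for 17 h. Caspase-3/7 activity was read by luminescence 30 min after adding Caspase-Glo 3/7 reagent at room temperature.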
# [11] = Caspase-3/7 induction in CHO-K1 cells by small molecules, qHTS cell viability counter screen (AID 1346979); note: nearly all actives have a fitted effect of over 35% in size
# Outline: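 Multiplexed with Caspase-Glo 3/7 in CHO-K1 cells, this counter screen added CellTiter-Fluor after 16hr of compound exposure and recorded fluorescence 1hr later.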
# [12] = Caspase-3/7 induction in CHO-K1 cells by small molecules, qHTS assay (AID 1346980); note: nearly all actives have a fitted effect of over 15% in size
# Outline: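 Wild-type cells were seeded at 1,500 per well and settled 5 hr at 37 C, 5% CO2, then exposed to DMSO-dissolved compounds for 17 hr. Caspase-Glo 3/7 reagent was added, and luminescence was read after 30min at room temperature.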
# [13] = Caspase-3/7 induction in HepG2 cells by small molecules, qHTS cell viability counter screen (AID 1346981); note: series mostly up to about 92 µM; nearly all actives have a fitted effect of over 30% in size
# Outline: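 HepG2, WT, 2,000 cells/well; 5 hr pre-incubation 37 C/5% CO2; compound pin-transferred from DMSO; 16 hr exposure; CellTiter-Fluor, 1 hr; fluorescence read.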
# [14] = molecular target: Nuclear receptor subfamily 1 group I member 2 (Homo sapiens) (UniProt O75469); test: Human pregnane X receptor (PXR) small molecule agonists, qHTS assay (AID 1346982); note: nearly all actives have a fitted effect of over 35% in size; note: potency is the fitted concentration of half-maximal effect
# Outline: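 Luciferase signal from ONE-Glo (30 min, room temperature) measured activation of hPXR-driven CYP3A4 reporter expression in PXR-Luc HepG2 cells treated with compounds for 24 hr at 37 C.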
# [15] = molecular target: Acetylcholinesterase (Homo sapiens) (UniProt P22303); test: Acetylcholinesterase (AChE) small molecule antagonists: colormetric cell-based qHTS assay (AID 1347395; calls by dose curve; note: nearly all actives have a fitted effect of over 30% in size; note: potency is the fitted concentration of half-maximal effect)
# Outline: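 In this cell-based qHTS, attached SH-SY5Y cells were treated with test chemicals for 30 min, after which acetylthiocholine hydrolysis was followed by DTNB colour development over 90 min at 37 C.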
# [16] = qHTS assay to identify small molecule antagonists of the progesterone receptor (PR) signaling pathway - cell viability counter screen (AID 1346798); note: series mostly up to about 92 µM; nearly all actives have a fitted effect of over 50% in size
# Outline: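 Measures cytotoxicity in parallel with the PR antagonist reporter read: HEK293T PR-UAS-bla cells get compound and R5020 for 16 hr, and remaining viable cells are quantified by CellTiter-Glo luminescence.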
# [17] = molecular target: Thyrotropin-releasing hormone receptor (Homo sapiens) (UniProt P34981); test: qHTS assay to identify small molecule agonists of the thyrotropin-releasing hormone receptor (TRHR) signaling pathway (AID 1346891; calls by dose curve;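 note: HEK293 cells expressing TRHR with calcium dye readout; series mostly up to about 58 µM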)
# Outline: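 Overnight-plated (18 h, 37 °C, 5% CO2) TRHR-Hek293 cells; 2 h calcium dye at 37 °C; compound in DMSO; 3-min kinetic fluorescence read.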
# [18] = molecular target: Nuclear receptor subfamily 1 group I member 2 (Rattus norvegicus) (UniProt Q9R1A7); test: Rat pregnane X receptor (rPXR) activation by small molecules, qHTS assay (AID 1346983); settings: rPXR luciferase reporter cells, One-Glo luminescence, 24 h; stronger effect = higher value; note: nearly all actives have a fitted effect of over 20% in size
# Outline: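 Cell-based rPXR luciferase reporter assay, 2,000 cells per well, rested 5hr at 37 C before compound addition in DMSO, then 24 hr at 37 C. One-Glo reagent was added and luminescence read after 30 min at room temperature.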
# [19] = molecular target: Nuclear receptor subfamily 1 group I member 2 (Homo sapiens) (UniProt O75469); test: CYP3A4 induction through human pregnane X receptor (PXR) by small molecules, qHTS assay (AID 1346984); note: nearly all actives have a fitted effect of over 40% in size
# Outline: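 Luminescence readout: luciferase signal after One-Glo (30 min, room temperature), following 3 h at 37C with 3uM final Luciferin-IPA P450 substrate. Cells were DPX-2 (HepG2, PXR/CYP3A4-luc co-transfected) dosed for 24 h.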
# [20] = molecular target: Nuclear receptor subfamily 1 group I member 2 (Homo sapiens) (UniProt O75469); test: Human pregnane X receptor (PXR) activation by small molecules, qHTS assay (AID 1346985); note: nearly all actives have a fitted effect of over 40% in size
# Outline: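 DPX-2 cells (HepG2 co-transfected with a PXR response element and a CYP3A4-promoter luciferase construct) were seeded at 2,000 per well, rested 5 hr at 37C, then exposed to DMSO-dissolved compounds for 24 hr. Activation was read as luciferase luminescence.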
# Sequence of Nuclear receptor subfamily 1 group I member 2 (Homo sapiens) (O75469 whole entry, looked up): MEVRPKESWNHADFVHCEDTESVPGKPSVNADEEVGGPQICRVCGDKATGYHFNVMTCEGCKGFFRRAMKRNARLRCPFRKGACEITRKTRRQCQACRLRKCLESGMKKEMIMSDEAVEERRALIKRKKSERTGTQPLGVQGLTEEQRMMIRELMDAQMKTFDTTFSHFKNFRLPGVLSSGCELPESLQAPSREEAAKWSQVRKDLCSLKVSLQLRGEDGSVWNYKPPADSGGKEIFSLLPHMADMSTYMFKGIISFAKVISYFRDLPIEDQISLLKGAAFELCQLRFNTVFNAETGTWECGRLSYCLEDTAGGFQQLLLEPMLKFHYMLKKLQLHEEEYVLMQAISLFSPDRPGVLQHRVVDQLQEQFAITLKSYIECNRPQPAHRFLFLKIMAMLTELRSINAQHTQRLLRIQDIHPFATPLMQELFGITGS
# Sequence of Acetylcholinesterase (Homo sapiens) (P22303 whole entry, looked up): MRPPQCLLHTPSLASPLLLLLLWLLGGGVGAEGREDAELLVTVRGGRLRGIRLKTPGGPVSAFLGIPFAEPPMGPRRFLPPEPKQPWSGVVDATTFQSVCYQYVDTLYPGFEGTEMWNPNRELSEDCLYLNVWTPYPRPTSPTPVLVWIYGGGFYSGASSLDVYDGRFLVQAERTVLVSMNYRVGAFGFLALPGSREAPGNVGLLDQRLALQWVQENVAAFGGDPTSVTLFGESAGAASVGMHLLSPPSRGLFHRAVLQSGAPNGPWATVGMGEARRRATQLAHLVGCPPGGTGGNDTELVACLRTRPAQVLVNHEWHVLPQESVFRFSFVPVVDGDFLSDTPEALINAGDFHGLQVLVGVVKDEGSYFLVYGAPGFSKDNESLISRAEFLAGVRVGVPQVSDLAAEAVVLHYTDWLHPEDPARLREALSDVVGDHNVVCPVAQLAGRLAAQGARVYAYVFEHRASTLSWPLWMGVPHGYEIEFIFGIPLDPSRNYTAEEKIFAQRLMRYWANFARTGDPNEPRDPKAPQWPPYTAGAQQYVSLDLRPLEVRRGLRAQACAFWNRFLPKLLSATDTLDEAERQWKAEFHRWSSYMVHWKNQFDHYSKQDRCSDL
# Sequence of Progesterone receptor (Homo sapiens) (P06401 whole entry, looked up): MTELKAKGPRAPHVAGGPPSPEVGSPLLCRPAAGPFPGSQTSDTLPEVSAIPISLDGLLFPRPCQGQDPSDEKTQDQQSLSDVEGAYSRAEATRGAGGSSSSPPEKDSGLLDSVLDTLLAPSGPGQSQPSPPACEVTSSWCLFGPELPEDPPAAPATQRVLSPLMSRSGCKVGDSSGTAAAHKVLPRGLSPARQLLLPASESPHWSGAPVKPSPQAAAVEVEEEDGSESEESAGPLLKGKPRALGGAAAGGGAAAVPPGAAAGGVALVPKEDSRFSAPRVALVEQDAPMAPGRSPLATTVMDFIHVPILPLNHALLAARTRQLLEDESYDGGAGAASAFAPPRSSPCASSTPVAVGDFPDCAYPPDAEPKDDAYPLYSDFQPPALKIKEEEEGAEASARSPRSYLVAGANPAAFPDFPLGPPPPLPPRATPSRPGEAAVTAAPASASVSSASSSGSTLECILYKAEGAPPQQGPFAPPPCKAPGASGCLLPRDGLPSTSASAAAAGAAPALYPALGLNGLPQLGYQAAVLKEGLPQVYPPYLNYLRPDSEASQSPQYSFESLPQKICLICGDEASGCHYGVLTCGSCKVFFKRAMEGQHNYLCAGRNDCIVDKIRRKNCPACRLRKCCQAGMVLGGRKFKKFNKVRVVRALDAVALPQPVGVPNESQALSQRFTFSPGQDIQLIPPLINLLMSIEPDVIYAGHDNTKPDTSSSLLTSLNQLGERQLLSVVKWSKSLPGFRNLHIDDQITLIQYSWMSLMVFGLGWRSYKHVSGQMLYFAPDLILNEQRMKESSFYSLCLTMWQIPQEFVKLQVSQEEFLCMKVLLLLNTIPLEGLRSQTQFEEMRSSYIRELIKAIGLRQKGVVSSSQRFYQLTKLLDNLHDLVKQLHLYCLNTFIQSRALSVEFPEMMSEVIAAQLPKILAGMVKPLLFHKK
# Sequence of Thyrotropin-releasing hormone receptor (Homo sapiens) (P34981 whole entry, looked up): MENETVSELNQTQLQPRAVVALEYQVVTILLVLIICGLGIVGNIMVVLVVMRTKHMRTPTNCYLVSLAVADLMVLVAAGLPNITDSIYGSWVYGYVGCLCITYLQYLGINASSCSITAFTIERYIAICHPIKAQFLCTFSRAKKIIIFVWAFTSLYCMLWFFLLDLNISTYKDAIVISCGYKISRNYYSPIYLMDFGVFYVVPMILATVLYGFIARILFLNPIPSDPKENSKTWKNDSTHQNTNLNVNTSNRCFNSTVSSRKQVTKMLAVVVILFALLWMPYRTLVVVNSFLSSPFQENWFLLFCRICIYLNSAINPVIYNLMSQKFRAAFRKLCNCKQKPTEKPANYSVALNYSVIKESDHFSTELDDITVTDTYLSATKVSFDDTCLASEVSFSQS
# Sequence of Nuclear receptor subfamily 1 group I member 2 (Rattus norvegicus) (Q9R1A7 whole entry, looked up): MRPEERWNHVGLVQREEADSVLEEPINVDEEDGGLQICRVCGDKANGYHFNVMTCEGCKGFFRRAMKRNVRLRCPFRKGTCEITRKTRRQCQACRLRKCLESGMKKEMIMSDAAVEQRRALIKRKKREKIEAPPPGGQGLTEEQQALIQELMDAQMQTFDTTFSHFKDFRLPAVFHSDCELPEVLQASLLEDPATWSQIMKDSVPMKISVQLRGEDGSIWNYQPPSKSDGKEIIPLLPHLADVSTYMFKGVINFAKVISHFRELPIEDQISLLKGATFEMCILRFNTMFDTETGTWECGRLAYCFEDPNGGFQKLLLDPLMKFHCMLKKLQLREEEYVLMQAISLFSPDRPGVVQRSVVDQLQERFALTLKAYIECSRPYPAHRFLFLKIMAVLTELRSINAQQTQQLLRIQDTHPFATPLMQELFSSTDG
SMILES,Potency [1],Potency [2],Potency [3],Potency [4],outcome [5],Potency [6],outcome [7],Potency [8],Potency [9],outcome [10],Potency [11],outcome [12],Potency [13],Potency [14],Potency [15],Potency [16],outcome [17],max activation [18],Potency [19],Potency [20]
C=C(Cl)CCl,inactive,inactive,inactive,inactive,inactive,inactive,inactive,inactive,inactive,inactive,inactive,inactive,inactive,inactive,inactive,,,,,
N#CN,inactive,inactive,inactive,inactive,,inactive,inactive,inactive,inactive,inactive,inactive,inactive,inactive,inactive,inactive,inactive,inactive,0.661% (inactive),inactive,inactive
C=CC1(C)OC(=O)N(c2cc(Cl)cc(Cl)c2)C1=O (stereo unspecified),inactive,inactive,21.6 µM (active),54.2 µM (active) and inactive,inactive,inactive,inactive,inactive,inactive,inactive,inactive,inactive,inactive,60.8 µM (active) and 54.5 µM (active),inactive,,inactive,,,
BrCC1CO1 (stereo unspecified),inactive,inactive,inactive,,inactive,inactive,inactive,inactive,inactive,inactive,inactive,inactive,inactive,inactive,inactive,inactive,inactive,,,
CCOP(=S)(OCC)SCCl,inactive,inactive,inactive,inactive,inactive,inactive,,inactive,inactive,inactive,,inactive,,inactive,inactive,inactive,inactive,,,
CCOC(=O)Nc1cccc(OC(=O)Nc2ccccc2)c1,inactive,inactive,inactive,,inactive,,inactive,inactive,inactive,inactive,inactive,inactive,,30.6 µM (active),inactive,inactive,,,,
C=CCCC#N,inactive,inactive,inactive,inactive,inactive,inactive,,inactive,inactive,inactive,inactive,,inactive,inactive,inactive,inactive,inactive,,,
O=C(NC(=O)c1c(F)cccc1F)Nc1cc(Cl)c(F)c(Cl)c1F,inactive,inactive,inactive,inactive,,inactive,inactive,inactive,inactive,inactive,inactive,inactive,inactive,inactive,inactive,inactive,,,,
COC(=O)[C@@H](N)CCCN/C(N)=N/[N+](=O)[O-],inactive,inactive,inactive,inactive,inactive,inactive,inactive,inactive,inactive,inactive,inactive,inactive,inactive,,inactive,,inactive,0.511% (inactive),,
O=C(O)C(Br)(Br)Br,inactive,inactive,inactive,inactive,inactive,inactive,,inactive,inactive,inactive,inactive,inactive,,inactive,inactive,inactive,inactive,,,
C/C(=N\NC(=O)Nc1cc(F)cc(F)c1)c1ncccc1C(=O)O,inactive,inactive,inactive,inactive and 68.6 µM (active),inactive,inactive,inactive,inactive,inactive,inactive,inactive,inactive,,inactive,inactive,,inactive,,,
N#CN=C1SCCN1Cc1ccc(Cl)nc1,inactive,inactive,inactive,,inactive,inactive,inactive,inactive,inactive,inactive,inactive,,,,35.6 µM (active),inactive,inactive,,,
ClCCN1CCCC1,inactive,inactive,inactive,,inactive,inactive,inactive,,inactive,inactive,inactive,inactive,inactive,inactive,inactive,inactive,,,,
COP(=O)(OC)O/C(C)=C/C(=O)N(C)C,inactive,inactive,inactive,,inactive,inactive,inactive,inactive,inactive,inactive,inactive,inactive,inactive,inactive,40.2 µM (active),inactive,,,,
